Experimental data: the OligoGym collection

Molecular target: PPP1R13B
Experiment: pooled miR-30 sensor sort-seq; sequence = guide strand
Details: shRNA
Further: reference of the scale not given here.

**Q.** For TACACTGCTTTAACTGACTTAT, which sensor-assay potency score (higher = more potent) is on record?
**A.** -0.93

**Q.** Which sensor-assay potency score (higher = more potent) does the source give for TTCTACAACATCTCGACAGGTT here?
**A.** 0.568

**Q.** How did the sensor-assay potency score (higher = more potent) turn out when TAAGAGTTCCTTCTGCTGCTGA was run?
**A.** 0.621

**Q.** TACATTTATTACATTTCTCTGA was tested. Which sensor-assay potency score (higher = more potent) did it give?
**A.** -0.374

**Q.** How did the sensor-assay potency score (higher = more potent) turn out when TTCACTGATTCGCTTGTCCATC was run?
**A.** -0.504

**Q.** TTGCTGTAGTCGACTTGTCCTC was tested. Which sensor-assay potency score (higher = more potent) did it give?
**A.** -0.682

**Q.** With TTCCTTGGCAACCAACATCTGC as the sequence, how does the sensor-assay potency score (higher = more potent) read?
**A.** -1.09

Molecular target: PPP1R15A
Experiment: as above
Details: shRNA

**Q.** ATGGACAGTGACCTTCTCGGAG was tested. Which sensor-assay potency score (higher = more potent) did it give?
**A.** -1.22

**Q.** TTTACTGCTTCCACCAGCCAGG was tested. Which sensor-assay potency score (higher = more potent) did it give?
**A.** -0.645

**Q.** With TAGAGGTTCTGTGAGCTTCTTT as the sequence, how does the sensor-assay potency score (higher = more potent) read?
**A.** 0.0683

**Q.** How did the sensor-assay potency score (higher = more potent) turn out when TTCTGTTCTTTTATCCTCCGTG was run?
**A.** -0.152

**Q.** How did the sensor-assay potency score (higher = more potent) turn out when TAGGGGAGTCTCAGGGTCCGGA was run?
**A.** -1.44

**Q.** With TCCTTTTACTGCTTCCACCAGC as the sequence, how does the sensor-assay potency score (higher = more potent) read?
**A.** -1.39

**Q.** With TTCTGTGAGCTTCTTTCTTTAC as the sequence, how does the sensor-assay potency score (higher = more potent) read?
**A.** -1.62

**Q.** How did the sensor-assay potency score (higher = more potent) turn out when TGGACAGTGACCTTCTCGGAGA was run?
**A.** -1.41

**Q.** For AAGAGAACTTGTTAACTCCCTC, which sensor-assay potency score (higher = more potent) is on record?
**A.** 0.225

**Q.** For TTCAGGAAGGGAACTGCTGGTT, which sensor-assay potency score (higher = more potent) is on record?
**A.** -0.684

**Q.** With TTGCCAGAGGAGTCCTAGCTTC as the sequence, how does the sensor-assay potency score (higher = more potent) read?
**A.** -1.05

**Q.** How did the sensor-assay potency score (higher = more potent) turn out when TTTTACTGCTTCCACCAGCCAG was run?
**A.** -1.03

Molecular target: PPP1R3A
Experiment: as above
Details: shRNA

**Q.** TTACATATACTAACTTCTCAAA was tested. Which sensor-assay potency score (higher = more potent) did it give?
**A.** -1.14

**Q.** TTGAACAATGAATAGTCCCATT was tested. Which sensor-assay potency score (higher = more potent) did it give?
**A.** -1.02

**Q.** Which sensor-assay potency score (higher = more potent) does the source give for TTGTTTTTCATTAACACCTAAA here?
**A.** -0.918

**Q.** For TTGAATTACAAATATTTTCTGA, which sensor-assay potency score (higher = more potent) is on record?
**A.** -0.0203

**Q.** TGGATTAGCATTATCATCCAGG was tested. Which sensor-assay potency score (higher = more potent) did it give?
**A.** -0.615

**Q.** How did the sensor-assay potency score (higher = more potent) turn out when TTGATGAACAAACTTGACCAGT was run?
**A.** -0.427

**Q.** TTTGTTTTTCATTAACACCTAA was tested. Which sensor-assay potency score (higher = more potent) did it give?
**A.** -0.646

**Q.** With TATAGGTACAAATTCATTCTGA as the sequence, how does the sensor-assay potency score (higher = more potent) read?
**A.** 0.416

**Q.** How did the sensor-assay potency score (higher = more potent) turn out when TAAAATGTCATAATGTGTCTGC was run?
**A.** 0.498

**Q.** How did the sensor-assay potency score (higher = more potent) turn out when TTATCATCAACTCTAATTCTTT was run?
**A.** -0.712

**Q.** How did the sensor-assay potency score (higher = more potent) turn out when TTGGTGAATGAGACACATCTGC was run?
**A.** -0.3

**Q.** TATAGGTATTTAATGATCCAAA was tested. Which sensor-assay potency score (higher = more potent) did it give?
**A.** -1.48

Molecular target: PPP2R2B
Experiment: as above
Details: shRNA

**Q.** For TTGACGGTCAAGTAGTCCCTGG, which sensor-assay potency score (higher = more potent) is on record?
**A.** -0.065

**Q.** For TTCTATTCCAATCATTTCCTGT, which sensor-assay potency score (higher = more potent) is on record?
**A.** -0.465

**Q.** With TAGAGGGAACACAGCTTGCTGC as the sequence, how does the sensor-assay potency score (higher = more potent) read?
**A.** -0.62

**Q.** With TTCATAGAGGGAACACAGCTTG as the sequence, how does the sensor-assay potency score (higher = more potent) read?
**A.** -0.115

**Q.** With TTAAATACTACAGACAACCTCA as the sequence, how does the sensor-assay potency score (higher = more potent) read?
**A.** 0.289

**Q.** How did the sensor-assay potency score (higher = more potent) turn out when TAAACTCTTCAGGTAATCGAAC was run?
**A.** -0.877

**Q.** Which sensor-assay potency score (higher = more potent) does the source give for TTTTACTCTCCTGCTCTCGTTG here?
**A.** -0.655

**Q.** With TTCTTCTATTTCTAAACTCTTC as the sequence, how does the sensor-assay potency score (higher = more potent) read?
**A.** -0.752

**Q.** For TTGACTAGTATTCAGTATGTGA, which sensor-assay potency score (higher = more potent) is on record?
**A.** -0.666
